# Screens (PubChem BioAssay)
# This is a sample that favours compounds with a hit; in the whole collection about 2.2% have one here.
# Mito fusion yeast = qHTS Assay for Small Molecule Inhibitors of Mitochondrial Division or Activators of Mitochondrial Fusion | S. cerevisiae fusion-defective mutant growth rescue, CellTiterGlo 48 h | Potency, µM (highest dose often 46.1 µM), for the others: top-dose growth rescue (activation), hits mostly activators | hit rate 0.23% among 320,000; note: % of control where 0% means no effect; nearly all actives have a fitted effect of over 45% in size
#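 Temperature-sensitive fusion-defective S. cerevisiae (e.g. fzo1-1, mgm1-5) were grown with compound in YPEG medium (3% ethanol, 3% glycerol) for 48 hours at 37C. Growth rescue was measured as viability by CellTiterGlo luminescence after 10 minutes at ambient.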
# FUS suppressor = qHTS for Suppressors of FUS Proteinopathy: Primary screen using FUS-linked yeast assay. S. cerevisiae FUS-expressing, growth rescue, OD600, 24 h. Potency, µM (doses to about 76.6 µM), most hits filed as activators. AID 1347120, 2019. hit rate 0.24% among 390,000;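 note: plate controls were DMSO vehicle for no effect and reference control for full effect; nearly all actives have a fitted effect of over 55% in size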
#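 Toxicity suppression screen in FUS-yeast. Cells induced with 2% galactose, starting OD 0.005, treated 24hr at 30C with compounds at multiple final concentrations; growth by OD600.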
# aSyn rescue = qHTS of alpha-syn Inhibitors | Yeast expressing alpha-synuclein, growth rescue, BacTiter-Glo, 24 h | Potency, µM (titrated, usually from 46.1 µM), for the others: top-dose growth rescue (activation), most hits filed as activators | hit rate 0.14% among 370,000; note: % of control where 0% means no effect; nearly all actives have a fitted effect of over 65% in size
#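 Readout is rescue of growth in alpha-synuclein-expressing yeast, so inhibitors of toxicity appear as activators. Growth after 24 hr at 30 deg C in galactose medium is quantified by luminescence.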
# TDP43 rescue = qHTS of TDP-43 Inhibitors. TDP-43 expressing yeast growth rescue, BacTiter-Glo, 24 h. Potency, µM (doses to about 46.1 µM), for the others: top-dose growth rescue (activation), usual class: activators. hit rate 1.8% among 410,000. AID 652104, 2013; note: % of control where 0% means no effect; nearly all actives have a fitted effect of over 50% in size
#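 Galactose-induced TDP-43 yeast, OD600=0.02, compound pinned; 24 hr, 30 deg C; BacTiter-Glo luminescence for growth. Inhibitors of TDP-43 toxicity read as activators.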
# Abeta yeast res = qHTS for compounds that reverse cellular toxicity of Amyloid beta (A-beta) peptide in yeast: Primary Screen; yeast expressing A-beta42, growth rescue, OD600, 48 h; response scale: 0% DMSO, 100% iron-clioquinol control; Potency, µM (top dose mostly 46.1 µM), actives largely listed as activators; hit rate 0.063% among 410,000; AID 1347071, 2019; note: nearly all actives have a fitted effect of over 55% in size
#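 Growth rescue measured by 600 nm absorbance after 48 h yeast culture at 30 C with compound. Values normalized between DMSO and an equimolar ferric chloride plus clioquinol control.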
# Numbers without * were called inactive; i = inactive; ? = inconclusive; / = not tested or not shown; [ ] = dose if it differs, or a comment. Calls come from the whole dose curve; as a rule, active = well fitted curve in the direction sought with a large enough effect; inconclusive = small, poorly fitted or top-dose-only effect, or another doubt; inactive = no such curve, though single readings can be large; an effect the other way counts as inactive or inconclusive. Potency is the fitted concentration of half-maximal effect.
SMILES,Mito fusion yeast,FUS suppressor,aSyn rescue,TDP43 rescue,Abeta yeast res
O=C(NCCCc1nc2ccccc2n1CCCOc1ccccc1)C1CCCCC1,/,/,-4%,/,/
Cc1ccc(OCc2nc(C#N)c(NCc3ccco3)o2)cc1,15%,i,15%,11µM*,i
COCCNC(=O)c1ccc2c(c1)nc(C)n2-c1cccc(Cl)c1,12%,i,/,/,i
CCOC(=O)N/C(N)=N/c1nc2ccccc2s1,1%,i,/,11µM*,i
Cc1ccccc1COC(=O)c1cc([N+](=O)[O-])ccc1N1CCOCC1,10%,i,17%,26%,i
CSc1cccc(NC(=O)Cn2ncn3c(cc4ccccc43)c2=O)c1,/,i,/,21%,i
CC(C)c1ccccc1OCCNC(=O)c1cccnc1,-7%,i,5%,-10%[0.397 µM],i
COc1ccc2nc3oc(C(=O)N4CCCCC4)cc3cc2c1,4%,i,-6%,?,i
O=C(NC1CCCC1)C1(C(=O)C2CC2)CC(c2ccccn2)=NO1 (stereo unspecified),/,i,/,/,/
CC(=O)c1ccc(OC(=O)CN2C(=O)c3ccccc3C2=O)cc1,6%,i,11%,15%,i
Cc1ccc(Cn2c(Cc3ccccc3)nc3ccccc32)cc1,-6%,i,-13%,-6%,i
C[C@H]1[C@@H](NC(=O)/C=C/c2ccccc2)CC[C@@]23CCCN2C(=O)CCC[C@@H]13,/,i,/,/,/
O=C(Nc1ccsc1C(=O)NC1CC1)c1ccccc1,14%,i,-11%,13µM*,i
COc1ccc(C2=NN(C(C)=O)CC2c2cccc([N+](=O)[O-])c2)cc1 (stereo unspecified),-9%,i,11%,11µM*,/
O=C1CCCc2ccc3ccccc3c21,/,i,16%,0%,i
CC1(C)Cc2c(sc3nnn(Cc4ccc(Cl)cc4)c(=O)c23)CO1,24%,/,10%,13µM*,i
C1=Cc2ccccc2/C1=C\c1cccc(/C=C2\C=Cc3ccccc32)c1,/,/,-3%,/,/
CCOc1ccc(CNC(=O)Cn2ccc3cc(S(=O)(=O)N4CCCCCC4)ccc32)cc1,-6%,i,8%,-4%,i
CCOC(=O)[C@@H]1[C@H]2COc3ccc(Br)cc3[C@@H]2N2C(=O)N(c3ccccc3)C(=O)[C@@]12C,1%,i,?,35µM*,i
Cc1cc(C)cc(C(=O)NCCc2sc(-c3ccc(F)cc3)nc2C)c1,/,i,/,12%,i
O=C(Cc1cccc2ccccc12)NO,/,/,2%,/,/
Cc1ccc(-c2nc3cccnc3s2)cc1NS(=O)(=O)c1ccc2c(c1)OCCO2,?,i,-2%,12%,i
COc1cccc(C(=O)NC(=S)Nc2ccccc2N2CCOCC2)c1,0%,/,16%,13µM*,i
C[C@@H]1CN([C@H](C)CO)C(=O)c2cc(NC(=O)Nc3ccc(C(F)(F)F)cc3)ccc2O[C@H]1CN(C)C(=O)Nc1ccc(F)cc1,/,28µM*,1%,-16%,i
O=C1c2ccccc2C(=O)N1CCc1csc(-c2ccccc2)n1,10%,i,?,13µM*,i
SMILES,Mito fusion yeast,FUS suppressor,aSyn rescue,TDP43 rescue,Abeta yeast res
CC(=O)N1CCCc2cc(S(=O)(=O)N3CCC(C(=O)NCCC(C)C)CC3)ccc21,/,i,/,6%,i
O=C(NCc1ccco1)c1cccc2c(-c3ccc(F)c(F)c3)coc12,/,i,1%,14µM*,i
C(=C\c1cnc2ccccc2n1)/c1ccc2c(c1)OCO2,/,/,-7%,/,/
Cc1cc(S(=O)(=O)Nc2ccc3cn[nH]c3c2)c(C)cc1Cl,11µM*,i,15%,-9%,i
COc1ccccc1Nc1cc(C)nc2nc(-c3ccccc3)nn12,/,i,/,13µM*,i
O=C1Cc2ccccc2N1c1ccccc1,2%,i,5%,?,i
COc1cccc(C(=O)Nc2c(C(=O)NC(C)(C)C)oc3ccccc23)c1,/,i,/,18µM*,i
C(=N\Nc1nc(-c2cccnc2)nc2ccccc12)/c1ccccc1,-6%,i,-7%,12%,i
Cc1ccc(S(=O)(=O)Cc2nc(-c3ccc(C(=O)NCc4ccccc4)cc3)oc2C)cc1,/,i,/,10%,i
Fc1ccc([C@@H]2Nc3ccccc3[C@@H]3C=CC[C@@H]32)cc1,/,i,/,11%[9.22 µM],13µM*
O=C(NCCC1=CCCCC1)c1ccc2c(c1)ncn2-c1ccc(F)c(F)c1,/,i,/,23%,i
Cc1ccc(C)c(NC(=O)c2ccc3nc(CCc4ccccc4)oc3c2)c1,/,i,/,19%,i
COC(=O)c1sccc1NC(=O)Nc1ccc(C)c(C)c1,0%,i,-27%,13µM*,i
O=S(=O)(Nc1cccc2cccnc12)c1ccc2ccccc2c1,/,/,18µM*,/,/
CC(O)(c1ccccc1)c1nc(-c2ccccc2)cs1 (stereo unspecified),/,i,4%,14µM*,?
COC(=O)C1=CC(C(=O)c2cccs2)=NN(c2ccc(OC)cc2)C1C(=O)OC (stereo unspecified),18µM*,i,5%,-5%,i
COc1ccc(-n2ncc3c(NCC(C)C)ncnc32)cc1,21%,i,1%,11µM*,i
O=C(Nc1nc(OCCN2CCCC2=O)cnc1/C=C\c1ccccc1)c1cc2ccccc2s1,/,40µM*,?,19%,i
CCOc1ccc(OCC)c(NS(=O)(=O)c2c(C(=O)N3CCCCCC3)c(C)n(C)c2C)c1,/,?,/,17%,i
Cc1nnc(NC(=O)c2ccc(S(=O)(=O)N(C)Cc3ccccc3)cc2)o1,-3%,i,?,18µM*,?
Fc1cccc(-c2oncc2-c2nnnn2-c2ccc(Cl)cc2)c1,1%,i,14%,11µM*,i
